# Where “and” joins values, the source holds several entries; their conditions need not be identical. Identical values can stand only once. Screen size: about 350,000 compounds; about 31,000 (8.9%) were called active. About 15% were inconclusive and are not listed. The full list was thinned out, with actives kept by preference. Unmarked numbers belong to inactive results. The call rests on the fitted dose curve; in most records, active means well fitted inhibition curve with a large enough effect; inconclusive means small, poorly fitted or top-dose-only effect; inactive means no such curve, though single readings can be large or run the other way.
# Target: Histone-lysine N-methyltransferase EHMT2 (Homo sapiens) (UniProt Q96KQ7)
# Assay: qHTS Assay for Inhibitors of Histone Lysine Methyltransferase G9a; further: nearly all actives have a fitted effect of over 75% in size
# Conditions: G9a H3K9 monomethylation, AlphaScreen, 2 h; series mostly up to 59 µM; activity, negative = inhibition: at the top concentration
# How it was run: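 Enzyme 20 nM + cpd, 15 min RT; add b-H3K9 pep 500 nM / SAM 20 uM; 2 h RT; anti-H3K9me1 Ab 0.5 ug/mL + SA donor / anti-rabbit acceptor beads 20 ug/mL each, 10 min; AlphaScreen read.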
# On the % scale 0 is the no-effect control and ±100 the full control effect; potency means the concentration at half of the fitted maximal effect.
# Chain of Histone-lysine N-methyltransferase EHMT2 (Homo sapiens) (Q96KQ7 913-1193 limits assumed): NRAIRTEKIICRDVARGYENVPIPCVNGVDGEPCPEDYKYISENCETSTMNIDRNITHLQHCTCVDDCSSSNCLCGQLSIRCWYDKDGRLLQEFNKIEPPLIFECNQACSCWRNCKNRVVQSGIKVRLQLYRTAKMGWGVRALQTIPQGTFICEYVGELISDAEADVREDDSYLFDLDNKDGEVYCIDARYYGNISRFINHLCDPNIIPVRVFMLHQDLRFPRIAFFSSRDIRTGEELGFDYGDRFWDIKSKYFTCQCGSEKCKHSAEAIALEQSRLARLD
SMILES,"activity, negative = inhibition",Potency
O=C(CN1CCN(c2ccccn2)CC1)NC1CCCCC1,8.12%,
O=C(Nc1cccc(Cl)c1Cl)c1ccccc1NC(=O)C1CC=CCC1C(=O)O (stereo not drawn),-46.5% [at 102 µM],
CC(C)NC(=O)NC(=O)COC(=O)c1ccc(NC(=O)CC#N)cc1,-1.05%,
O=C(NCC(=O)N1CCCCCCC1)c1ccccc1Cl,8.52% [at 12.7 µM],
COc1ccc(CNC(=O)COc2ccccc2C(=O)c2cnn(-c3ccccc3)c2)cc1OC,13.3% [at 12.7 µM],
Clc1c(OCCCn2ccnc2)ccc2ccccc12,,79.4 µM (active)
O=C(N/N=C/c1ccoc1)c1ccc(Cl)cc1Cl,19.8% [at 102 µM],
CN(C)/N=C/c1cn(-c2ccccc2)nc1-c1cccnc1,,56.2 µM (active)
CS(=O)(=O)c1ccc2nc(NC(=O)C3CCCCC3)sc2c1,19.9%,
C=CCOc1cccc(CNn2cn[nH]c2=S)c1,24.4% [at 0.0925 µM],
C=CCn1c(=S)sc2c(=O)[nH]c(C)nc21,-0.441% [at 102 µM],
Cc1ccc(-n2ccc(=O)c(C(=O)O)n2)cc1,-6.92%,
CC1(c2ccccc2)NC(=O)N(CC(=O)Nc2cc(Cl)ccc2N2CCOCC2)C1=O (stereo not drawn),22.3% [at 0.501 µM],
CC(=O)Cc1nsc(NC(=O)c2csc3c2CCCC3)n1,,2.51 µM (active)
CCn1c2ccccc2c2cc(NC(=O)COc3ccc(C)cc3C)ccc21,-36%,
CN(C)CCCNC(=O)c1ccc2[nH]c3ccccc3c2c1,38.1% [at 0.501 µM],
Cc1cccc(N2CCN(c3c(CN4CCCC4)c(=O)oc4ccccc34)CC2)c1C,-1.43%,
CCOc1ccc(S(=O)(=O)N2CCCCC2)cc1NC(=O)CN1CCCC1c1cccs1 (stereo not drawn),19.5% [at 2.33 µM],
CCN(CC)S(=O)(=O)c1ccc(N2CCCC2)c(NS(=O)(=O)c2cccs2)c1,,28.2 µM (active)
CCc1cnc2c(c1SCC(=O)c1ccccc1)c(=O)n(C)c(=O)n2C,-0.675%,
COC(=O)C1=C(C)N(C(C)c2ccccc2)C(=O)/C1=C\c1ccco1 (stereo not drawn),,35.5 µM (active)
Cn1c(=O)c2c(SCC(=O)N3CCc4ccccc43)nc(-c3ccc(Cl)cc3)nc2n(C)c1=O,0.591%,
N#C/C(=C/c1ccc(N2CCCCC2)o1)C(=O)NCCc1c[nH]c2ccccc12,,31.6 µM (active)
CC1CCN(C(=O)c2cccc(S(=O)(=O)N3CCCc4ccccc43)c2)CC1,10.4% [at 2.33 µM],

SMILES,"activity, negative = inhibition",Potency
CC(C)CC(=O)Nc1cc(C(F)(F)F)ccc1N1CCOCC1,-30.9%,
COc1ccc(C(=O)NCC(c2ccco2)N2CCc3ccccc32)cc1OC (stereo not drawn),-2.6% [at 0.501 µM],
CN(C)S(=O)(=O)c1ccc(C(=O)N(Cc2cccnc2)c2nc3c(F)cc(F)cc3s2)cc1,-4.21%,
CCOc1ccc(C(O)Cn2c(=N)n(CCN3CCCCC3)c3ccccc32)cc1 (stereo not drawn),,50.1 µM (active)
CC(=O)c1ccc(N2CCN(c3nc4c(S(=O)(=O)c5ccccc5)nnn4c4ccc(Cl)cc34)CC2)cc1,6.74%,
CCc1ccc2oc(-c3ccc(NC(=O)c4cc5ccccc5o4)cc3)nc2c1,6.7%,
CCC(C)NC(=O)Cn1c(=O)n(-c2ccc(Cl)cc2)c(=O)c2c3c(sc21)CCCC3 (stereo not drawn),-9.15%,
Cc1ccc(S(=O)(=O)NCCC(=O)NCc2ccc(Cl)cc2)cc1C,3.24%,
Cc1ccc(OCCC(=O)Nc2ccc(S(=O)(=O)Nc3nccs3)cc2)cc1,15% [at 12.7 µM],
COc1ccc(NS(=O)(=O)c2cc(NC(=O)COc3ccccc3F)ccc2OC)cc1,30.6% [at 12.7 µM],
COC(=O)c1ccc(C2C(C(=O)Nc3ccccc3)=C(C)Nc3nc4ccccc4n32)cc1 (stereo not drawn),-7.28%,
Cc1ccc(C)c(N2CCN(C(=O)CN3C(=O)COc4ccc(S(=O)(=O)N5CCCCCC5)cc43)CC2)c1,1.44%,
O=C(CN1CCSCC1)N/N=C/c1ccc(F)cc1F,,15.8 µM (active)
COc1ccc(CC(=O)NCCc2sc3nc(-c4ccc(OC)cc4)nn3c2C)cc1,7.66%,
CN(C)CCCn1c(N)c(C#N)c2nc(C#N)c(C#N)nc21,,25.1 µM (active)
CSc1nccc(NC(=O)c2ccc(C(C)(C)C)cc2)n1,15.8% [at 0.501 µM],
Oc1ccc(Cn2cc[nH]c2=S)cc1,,3.16 µM (active) and 2.99 µM (active)
O=C(CSc1n[nH]c(-c2cccs2)n1)N1CCCCC1,-2.34% [at 2.33 µM],
Cc1noc(/C=C/N(C)C)c1S(=O)(=O)N1CCCC(C(=O)Nc2cccc(F)c2)C1 (stereo not drawn),2.19%,
COC(=O)c1ccc(Cn2c(SCC(=O)N(C)c3ccccc3)nc3ccccc32)cc1,-1.12% [at 12.7 µM],
CCNC(=O)Cn1nc(C)n2c(cc3c(OC)cccc32)c1=O,11.3%,
COc1cc(-c2n[nH]c(=S)n2Cc2ccccc2)cc(OC)c1OC,,3.55 µM (active)
CCN(CCCNC(=O)Cn1ncc2c3ccccc3n(C)c2c1=O)Cc1ccccc1,1.37%,
CCN(CC(=O)NCc1cccs1)C(=O)/C=C/c1ccc(C)cc1,9.99% [at 12.7 µM],

# Reference: PubChem BioAssay AID504332 (National Center for Advancing Translational Sciences (NCATS), 2011)
